About 7,900 targets were measured; listed, in parts, are those with a hit and a random draw of the rest. About 0.6% of all pairs of compound and target were hits. A number with no mark means an inactive call.

Sequence of UniProt Q99986 (Q99986 whole entry, looked up): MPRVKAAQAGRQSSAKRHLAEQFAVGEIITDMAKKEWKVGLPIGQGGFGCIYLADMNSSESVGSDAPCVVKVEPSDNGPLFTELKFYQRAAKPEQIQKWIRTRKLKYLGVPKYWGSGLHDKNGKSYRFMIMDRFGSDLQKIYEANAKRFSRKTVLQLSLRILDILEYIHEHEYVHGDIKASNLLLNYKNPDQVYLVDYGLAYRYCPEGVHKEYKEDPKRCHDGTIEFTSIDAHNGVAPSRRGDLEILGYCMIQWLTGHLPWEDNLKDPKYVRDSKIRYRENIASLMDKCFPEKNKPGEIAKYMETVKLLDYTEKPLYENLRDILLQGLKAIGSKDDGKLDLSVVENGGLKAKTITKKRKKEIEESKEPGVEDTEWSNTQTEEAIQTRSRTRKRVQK
Sequence of UniProt O60701 (O60701 whole entry, looked up): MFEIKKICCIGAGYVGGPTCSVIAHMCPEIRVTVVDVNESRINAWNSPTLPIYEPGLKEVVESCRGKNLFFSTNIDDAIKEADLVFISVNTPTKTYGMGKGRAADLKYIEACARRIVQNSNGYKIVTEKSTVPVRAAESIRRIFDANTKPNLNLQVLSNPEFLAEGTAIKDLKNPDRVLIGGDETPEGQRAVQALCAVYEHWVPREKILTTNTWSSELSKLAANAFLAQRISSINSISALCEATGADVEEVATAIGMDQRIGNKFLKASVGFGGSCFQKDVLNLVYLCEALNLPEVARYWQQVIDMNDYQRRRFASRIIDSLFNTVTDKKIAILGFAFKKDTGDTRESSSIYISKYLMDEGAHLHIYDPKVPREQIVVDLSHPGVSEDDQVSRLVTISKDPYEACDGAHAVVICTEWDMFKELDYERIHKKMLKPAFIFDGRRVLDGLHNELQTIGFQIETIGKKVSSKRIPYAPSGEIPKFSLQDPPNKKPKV
Sequence of UniProt Q96K49 (Q96K49 whole entry, looked up): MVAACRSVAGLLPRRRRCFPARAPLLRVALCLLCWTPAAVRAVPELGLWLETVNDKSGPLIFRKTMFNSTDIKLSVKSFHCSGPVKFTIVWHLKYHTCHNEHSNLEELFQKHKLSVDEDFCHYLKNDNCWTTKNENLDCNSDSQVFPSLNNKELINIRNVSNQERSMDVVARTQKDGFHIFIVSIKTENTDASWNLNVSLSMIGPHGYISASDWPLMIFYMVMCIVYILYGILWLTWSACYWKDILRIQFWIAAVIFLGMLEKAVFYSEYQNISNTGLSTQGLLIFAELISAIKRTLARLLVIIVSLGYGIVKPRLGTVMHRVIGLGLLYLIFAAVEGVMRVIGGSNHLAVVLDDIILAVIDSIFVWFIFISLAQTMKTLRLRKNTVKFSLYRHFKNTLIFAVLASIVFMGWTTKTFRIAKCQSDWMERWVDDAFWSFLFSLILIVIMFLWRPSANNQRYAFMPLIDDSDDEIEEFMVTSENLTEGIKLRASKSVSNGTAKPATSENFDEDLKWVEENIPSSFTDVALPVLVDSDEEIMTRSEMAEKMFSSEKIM
Sequence of UniProt P30291 (P30291 whole entry, looked up): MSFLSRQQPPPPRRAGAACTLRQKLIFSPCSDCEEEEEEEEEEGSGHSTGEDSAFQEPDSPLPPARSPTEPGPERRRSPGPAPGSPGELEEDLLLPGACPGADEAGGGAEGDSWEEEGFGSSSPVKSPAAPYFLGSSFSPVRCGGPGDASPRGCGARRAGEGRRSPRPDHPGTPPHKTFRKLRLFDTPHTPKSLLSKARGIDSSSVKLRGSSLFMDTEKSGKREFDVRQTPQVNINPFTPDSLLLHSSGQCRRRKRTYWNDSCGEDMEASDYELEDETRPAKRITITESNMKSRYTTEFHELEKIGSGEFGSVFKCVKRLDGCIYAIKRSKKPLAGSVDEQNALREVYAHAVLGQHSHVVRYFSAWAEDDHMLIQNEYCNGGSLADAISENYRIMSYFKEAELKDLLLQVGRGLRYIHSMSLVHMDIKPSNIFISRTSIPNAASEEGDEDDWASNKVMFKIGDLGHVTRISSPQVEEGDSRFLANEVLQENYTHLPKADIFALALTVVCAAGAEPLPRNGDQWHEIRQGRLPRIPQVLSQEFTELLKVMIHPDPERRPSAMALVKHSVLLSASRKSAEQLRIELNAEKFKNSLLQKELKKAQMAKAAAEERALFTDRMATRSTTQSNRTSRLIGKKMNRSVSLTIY
Sequence of UniProt Q9BUB7 (Q9BUB7 whole entry, looked up): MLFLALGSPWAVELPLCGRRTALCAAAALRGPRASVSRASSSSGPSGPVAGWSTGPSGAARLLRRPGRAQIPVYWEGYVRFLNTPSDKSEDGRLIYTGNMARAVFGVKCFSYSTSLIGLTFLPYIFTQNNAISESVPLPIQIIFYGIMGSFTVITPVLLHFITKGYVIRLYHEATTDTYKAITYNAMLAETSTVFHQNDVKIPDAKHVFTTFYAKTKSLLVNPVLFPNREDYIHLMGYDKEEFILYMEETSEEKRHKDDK
Sequence of UniProt P21796 (P21796 whole entry, looked up): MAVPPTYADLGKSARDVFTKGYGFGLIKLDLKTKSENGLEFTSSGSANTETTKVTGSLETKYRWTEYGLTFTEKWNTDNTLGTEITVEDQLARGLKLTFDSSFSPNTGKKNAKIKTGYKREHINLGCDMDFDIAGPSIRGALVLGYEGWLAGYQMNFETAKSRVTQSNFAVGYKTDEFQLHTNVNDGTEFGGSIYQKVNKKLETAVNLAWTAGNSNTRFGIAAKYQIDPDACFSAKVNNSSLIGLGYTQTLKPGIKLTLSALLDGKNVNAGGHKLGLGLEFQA
Sequence of UniProt Q92973 (Q92973 whole entry, looked up): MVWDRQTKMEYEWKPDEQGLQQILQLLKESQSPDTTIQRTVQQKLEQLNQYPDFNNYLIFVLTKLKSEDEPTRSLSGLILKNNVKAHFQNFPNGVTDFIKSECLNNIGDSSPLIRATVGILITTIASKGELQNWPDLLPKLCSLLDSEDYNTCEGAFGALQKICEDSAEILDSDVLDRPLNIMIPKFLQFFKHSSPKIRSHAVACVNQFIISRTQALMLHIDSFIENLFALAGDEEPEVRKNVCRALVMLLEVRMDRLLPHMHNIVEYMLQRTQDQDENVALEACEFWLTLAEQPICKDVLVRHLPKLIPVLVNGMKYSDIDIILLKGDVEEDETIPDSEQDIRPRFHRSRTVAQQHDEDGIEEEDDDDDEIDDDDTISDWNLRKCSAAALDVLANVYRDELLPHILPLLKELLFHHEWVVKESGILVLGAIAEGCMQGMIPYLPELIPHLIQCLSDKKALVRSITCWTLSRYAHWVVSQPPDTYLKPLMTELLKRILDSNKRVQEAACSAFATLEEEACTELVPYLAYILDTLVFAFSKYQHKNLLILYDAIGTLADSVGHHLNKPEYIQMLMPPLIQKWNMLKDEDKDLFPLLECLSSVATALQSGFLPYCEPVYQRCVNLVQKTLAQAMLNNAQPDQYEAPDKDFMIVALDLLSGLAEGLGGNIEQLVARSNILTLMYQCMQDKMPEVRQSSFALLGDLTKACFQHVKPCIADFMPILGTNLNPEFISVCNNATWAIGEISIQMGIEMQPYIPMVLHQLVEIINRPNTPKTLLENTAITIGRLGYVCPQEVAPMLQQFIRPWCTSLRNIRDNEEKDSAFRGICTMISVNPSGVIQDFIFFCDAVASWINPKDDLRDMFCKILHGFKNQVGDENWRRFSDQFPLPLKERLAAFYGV
Sequence of UniProt Q96JG6 (Q96JG6 whole entry, looked up): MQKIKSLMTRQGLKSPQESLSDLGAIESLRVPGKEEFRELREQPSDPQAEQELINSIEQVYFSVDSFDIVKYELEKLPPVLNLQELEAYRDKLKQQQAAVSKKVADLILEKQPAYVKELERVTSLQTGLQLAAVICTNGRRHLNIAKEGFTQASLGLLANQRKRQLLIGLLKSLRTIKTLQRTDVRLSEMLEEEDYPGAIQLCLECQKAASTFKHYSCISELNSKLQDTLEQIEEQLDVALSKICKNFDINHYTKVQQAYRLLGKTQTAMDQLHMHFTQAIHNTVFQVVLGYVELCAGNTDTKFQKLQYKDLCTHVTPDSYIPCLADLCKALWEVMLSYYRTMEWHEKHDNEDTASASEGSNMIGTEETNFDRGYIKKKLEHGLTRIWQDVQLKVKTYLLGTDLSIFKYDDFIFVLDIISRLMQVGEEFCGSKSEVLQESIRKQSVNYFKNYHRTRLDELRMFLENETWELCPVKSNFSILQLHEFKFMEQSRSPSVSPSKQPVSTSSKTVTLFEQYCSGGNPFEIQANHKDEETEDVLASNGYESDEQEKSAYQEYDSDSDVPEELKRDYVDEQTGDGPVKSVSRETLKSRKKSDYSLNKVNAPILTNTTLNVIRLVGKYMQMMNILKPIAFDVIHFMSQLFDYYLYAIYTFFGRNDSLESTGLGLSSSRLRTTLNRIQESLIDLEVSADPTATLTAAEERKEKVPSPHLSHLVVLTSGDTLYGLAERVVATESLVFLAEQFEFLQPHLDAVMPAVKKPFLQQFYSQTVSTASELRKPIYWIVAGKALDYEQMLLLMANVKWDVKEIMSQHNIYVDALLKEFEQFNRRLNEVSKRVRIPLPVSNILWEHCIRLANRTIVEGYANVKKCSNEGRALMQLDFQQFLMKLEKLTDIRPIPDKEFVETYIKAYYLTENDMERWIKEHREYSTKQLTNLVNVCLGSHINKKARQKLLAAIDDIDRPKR
Sequence of UniProt P54578 (P54578 whole entry, looked up): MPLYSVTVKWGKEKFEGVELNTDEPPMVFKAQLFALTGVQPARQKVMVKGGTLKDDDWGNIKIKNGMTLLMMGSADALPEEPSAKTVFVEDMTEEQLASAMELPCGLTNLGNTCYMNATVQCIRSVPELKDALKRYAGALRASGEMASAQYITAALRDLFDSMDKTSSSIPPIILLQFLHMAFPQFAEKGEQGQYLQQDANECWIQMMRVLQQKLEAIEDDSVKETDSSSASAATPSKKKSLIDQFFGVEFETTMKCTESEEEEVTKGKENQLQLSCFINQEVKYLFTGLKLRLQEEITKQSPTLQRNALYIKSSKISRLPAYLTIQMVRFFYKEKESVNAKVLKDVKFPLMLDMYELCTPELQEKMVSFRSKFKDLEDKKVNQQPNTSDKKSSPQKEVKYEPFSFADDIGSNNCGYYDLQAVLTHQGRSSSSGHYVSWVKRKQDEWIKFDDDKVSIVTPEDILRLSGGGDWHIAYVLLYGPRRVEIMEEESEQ

Compound in this test: C[C@@H](Oc1cc(-c2cnn(C3CCNCC3)c2)cnc1N)c1c(Cl)ccc(F)c1Cl [crizotinib]
Nature of the test: log2 fold change, soluble protein after heating vs DMSO (PISA); higher = thermal stabilisation; K562 cells, 10 uM, 30 min; active = over 0.2 and 3.5 SD of the protein, either way, in both replicates (recomputed). The method in brief:
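Values are thermal stability changes relative to control samples and are taken from duplicates. They are stated as log2 fold changes. Before quantification by TMTpro 16plex LC-MS/MS with equalised channel sums, K562 cells at 2×10^6 cells/mL were treated with 10 μM compound for 30 min, heated in aliquots for 3 min across 48°C-58°C, pooled, extracted in PBS with 0.5% NP-40 at 4°C, and centrifuged at 21,000xg for 90 min to give the soluble supernatant.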
As for VPS18 (UniProt Q9P253), the log2 fold change was -0.21. TRAPPC11 (UniProt Q7Z392): the log2 fold change is 0.008. Turning to VDAC1 (UniProt P21796), the log2 fold change is 0.076. TNPO1 (UniProt Q92973): the log2 fold change was -0.034. Next, UGDH (UniProt O60701): 0.079; UCHL5 (UniProt Q9Y5K5): -0.066. TP53BP1 isoform 2 (UniProt Q12888): the log2 fold change was 0.076. As for VRK1 (UniProt Q99986), the log2 fold change was -0.11. Consider WEE1 (UniProt P30291), for which the log2 fold change was -0.025. Take VTI1A (UniProt Q96AJ9): the log2 fold change is -0.072. Then WASHC2A (UniProt Q641Q2), with -0.28 (active); and TMEM9 (UniProt Q9P0T7), with -0.026. For VPS33A (UniProt Q96AX1), the log2 fold change was -0.218.

Regarding TMEM70 (UniProt Q9BUB7), the log2 fold change was -0.096.

Consider XRCC5 (UniProt P13010), for which the log2 fold change is -0.086.

As for TRAPPC3 (UniProt O43617), the log2 fold change was 0.002. For the target TNPO3 (UniProt Q9Y5L0), the log2 fold change was -0.151. Then TPM2 (UniProt P07951), with -0.012; and UBE4B isoform 4 (UniProt O95155), with -0.013. USP14 (UniProt P54578): the log2 fold change is -0.023.

For VPS50 (UniProt Q96JG6), the log2 fold change was -0.118.

For the target TMEM87B (UniProt Q96K49), the log2 fold change was -0.323.

On to TMEM263 (UniProt Q8WUH6), for which the log2 fold change was -0.717 (active).
